# This is part of a sample that, as a whole, favours compounds with a hit. Of some 83,000 tested, about 20% had one in any assay.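 Results are percent growth after 48 hours of single-concentration exposure. 100 means growth as in untreated cells, lower positive values show inhibition; negative values down to -100 show cell death.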 A number with no mark means an inactive call. Activity calls are given as the source filed them. Rule for the calls: active = growth percent below 10; inactive = the rest.
# What was measured:
# Assay in all cases: NCI-60 one-dose screen, 48 h (100 = growth as untreated, 0 = no growth, -100 = all killed)
# Settings in all cases: 10 µM unless noted
# SK-MEL-2 melanoma = system: SK-MEL-2 melanoma
# EKVX NSCLC = system: EKVX NSCLC
# SN12C renal = system: SN12C renal
# UO-31 renal = system: UO-31 renal
# TK-10 renal = system: TK-10 renal
# ACHN renal = system: ACHN renal
# A498 renal = system: A498 renal
# CCRF-CEM leukemia = system: CCRF-CEM leukemia
# MOLT-4 leukemia = system: MOLT-4 leukemia
# SR leukemia = system: SR leukemia
SMILES,growth (SK-MEL-2 melanoma),growth (EKVX NSCLC),growth (SN12C renal),growth (UO-31 renal),growth (TK-10 renal),growth (ACHN renal),growth (A498 renal),growth (CCRF-CEM leukemia),growth (MOLT-4 leukemia),growth (SR leukemia)
CC1CCCN(CCCCCOc2ccc3oc4ccccc4c(=O)c3c2)C1 (stereo not given),82.3%,84%,64.3%,61.2%,82.3%,98.9%,75.9%,70.9%,49%,36.4%
COc1cc(NC(=O)c2cc(O)c(C/C=C(\C)CCC=C(C)C)c(O)c2)cc2c1O[C@]1(C)CC[C@@H](O)C(C)(C)[C@H]1C2,-5.49% (active),26.1%,20.5%,-21.5% (active),56.1%,4.47% (active),-29.2% (active),6.24% (active),0.564% (active),-1.71% (active)
Nc1c(C(=O)c2ccccc2)sc2nc(-c3cc4ccccc4o3)cc(-c3ccc(Cl)cc3)c12,84.1%,103%,165%,79.1%,137%,82.9%,199%,105%,101%,108%
COc1ccc(C2=NN(c3ccc(S(N)(=O)=O)cc3)C(c3ccc(Cl)cc3)C2)c(O)c1 (stereo not given),87.9%,56%,73%,60.3%,53.7%,65%,47.2%,26.8%,32.5%,16.1%
CCOC(=O)c1c(C)nc2c(c1N)CC(=O)N2CCc1ccccc1,39.2%,55.9%,24.3%,36.6%,-3.79% (active),34.2%,11.9%,9.62% (active),18.6%,3.16% (active)
COc1cc(C)ccc1Oc1nc(Nc2ccc(N3CCOCC3)cc2)ncc1N=Cc1cc(C(F)(F)F)cc(C(F)(F)F)c1,70.2%,81.7%,80.3%,47.6%,81.6%,56.3%,58.8%,82%,44.7%,49.7%
O=C(Nc1nccs1)c1noc2ccccc12,109%,88.6%,97.1%,86.1%,133%,96.9%,101%,85.7%,96.8%,87%
Nc1c(C(=O)Nc2ccccc2)sc2nc3c(cc12)CN(C(=O)OCc1ccccc1)CC3,31.8%,69.6%,66%,67.5%,98.8%,60.2%,44.6%,31.8%,37.8%,25.1%
CCCCCCC/C=C/[C@H]1O[C@]23C(=O)C[C@@]4(C[C@@H](OC5OC(CO)C(O)C(O)C5O)C[C@@H]4[C@H]2C=C1C)OC3=O (stereo not given in full),-9.46% (active),86.9%,26.7%,3.36% (active),35.8%,4.9% (active),70.1%,19%,8.32% (active),6.22% (active)
C=C1C(=O)O[C@H]2[C@H]1CC/C(COC(=O)CCCCC(=O)OC/C1=C/CC[C@@]3(C)O[C@H]3[C@H]3OC(=O)C(=C)[C@@H]3CC1)=C\CC[C@@]1(C)O[C@@H]21,71.9%,59.1%,27.8%,45.8%,25.2%,12.6%,124%,0.447% (active),10.3%,2.3% (active)
CCOC(=O)c1sc(/N=C2\NC(=O)/C(=C/c3ccc(N4CCN(C)CC4)cc3)S2)nc1C,98%,96.7%,111%,84.6%,116%,108%,111%,91.7%,88.9%,101%
Cc1cccc(C)c1NC(=O)CN(CC(C)C)CC(O)COc1ccccc1 (stereo not given),93.8%,85.2%,104%,85.8%,96.9%,104%,63.8%,96.9%,88.2%,92.1%
COc1ccc(NC(=O)c2ccc(Nc3ncnc4[nH]c(C)c(C)c34)cc2)cc1,99.2%,102%,95.6%,97.5%,93.7%,107%,92.7%,112%,95.1%,89.3%
O=C(Nc1cc(Br)ccn1)c1cc2cc(Nc3nc(-c4ccccc4)nc4ccccc34)ccc2oc1=O,90.8%,109%,110%,75.4%,106%,103%,112%,107%,100%,82.2%
C/C(=N/Nc1nc2ccccc2n1C)c1ccccn1,39.8%,6.63% (active),10.1%,-16.4% (active),36.8%,10.3%,-29.8% (active),-6.15% (active),1.82% (active),3.01% (active)
COc1cc(C2=NN(C=O)C(c3cccc(Nc4ccnc5cc(C(F)(F)F)ccc45)c3)C2)cc(OC)c1OC (stereo not given),70.7%,61.5%,62.4%,37.6%,46.5%,65.5%,65.4%,37.5%,21.5%,32.3%
C#Cc1cccc(Nc2ncnc3ccc(NC(=O)c4ccccc4)cc23)c1,85.3%,52.3%,76.6%,56%,26.1%,39.6%,65.4%,89.7%,59.5%,61.8%
COc1cc2nc3c(=O)n(CCN(C)C)cnn3c(=O)c2cc1OC,101%,95.7%,104%,89.6%,103%,105%,92.7%,146%,104%,105%
CCSc1ccc(C2C(Br)C(=O)N2c2cc(OC)c(OC)c(OC)c2)cc1 (stereo not given),63.7%,70.2%,31.6%,26.2%,76.6%,32.6%,-14.3% (active),12.3%,20%,16.3%
COc1cccc(NC(=O)Nc2ccc(Nc3ncnc4[nH]c(C)c(C)c34)cc2)c1,104%,96.5%,95%,85.2%,112%,102%,107%,86.1%,78.8%,91.1%
Cc1cc(Nc2nc(SCc3ccc(C(=O)Nc4ccc(F)cc4N)cc3)nn3cccc23)n[nH]1,18.2%,31%,29%,31%,48.8%,21.1%,5.84% (active),9.8% (active),6.29% (active),13.3%
Cc1cc(C)cc(Nc2nccc(-c3c(-c4ccc(F)cc4)ncn3C3CCNCC3)n2)c1,21.4%,27.4%,16.5%,-28.6% (active),17.8%,4.78% (active),53.2%,-12.6% (active),-14.2% (active),-31% (active)
COc1cc(C2=NNC(c3ccc(N(C)C)cc3)C2)cc(OC)c1OC (stereo not given),60.9%,44.4%,49.3%,38.9%,59.2%,50.6%,-8.21% (active),17%,37.1%,-5.74% (active)
CCCCn1c(=O)c(/C=C/C(=O)/C=C/c2cc3ccccc3n(CCCC)c2=O)cc2ccccc21,79.5%,35.8%,-28.1% (active),-95.1% (active),23.4%,5.75% (active),12.8%,-0.077% (active),1.3% (active),1.82% (active)
O=C1CS/C(=N/c2nnc(-c3ccc(O)cc3)s2)N1,108%,92.7%,101%,93.5%,115%,103%,108%,97%,80.5%,93.1%
COc1cc(C2=NN(c3ccccc3)C(c3cccc(Nc4ccnc5cc(C(F)(F)F)ccc45)c3)C2)cc(OC)c1OC (stereo not given),86.6%,85.2%,97.1%,61.4%,78.2%,95.2%,89.9%,84.1%,65.3%,56.9%

# — PubChem BioAssay (NCI)
